# NPR1 antag = Natriuretic polypeptide receptor (hNpr1) antagonism - Primary qHTS. Potency, µM (top dose mostly 46.3 µM), for inactives: at the top dose activity change, negative = inhibition, actives largely listed as inhibitors. HEK293 hNpr1 GloSensor cGMP, ANP-stimulated luminescence. 76,000 tested, 1.6% active. Atrial natriuretic peptide receptor 1 (Homo sapiens), P16066; calls by dose curve; further: nearly all actives have a fitted effect of over 60% in size
# Target sequence (P16066 whole entry, looked up): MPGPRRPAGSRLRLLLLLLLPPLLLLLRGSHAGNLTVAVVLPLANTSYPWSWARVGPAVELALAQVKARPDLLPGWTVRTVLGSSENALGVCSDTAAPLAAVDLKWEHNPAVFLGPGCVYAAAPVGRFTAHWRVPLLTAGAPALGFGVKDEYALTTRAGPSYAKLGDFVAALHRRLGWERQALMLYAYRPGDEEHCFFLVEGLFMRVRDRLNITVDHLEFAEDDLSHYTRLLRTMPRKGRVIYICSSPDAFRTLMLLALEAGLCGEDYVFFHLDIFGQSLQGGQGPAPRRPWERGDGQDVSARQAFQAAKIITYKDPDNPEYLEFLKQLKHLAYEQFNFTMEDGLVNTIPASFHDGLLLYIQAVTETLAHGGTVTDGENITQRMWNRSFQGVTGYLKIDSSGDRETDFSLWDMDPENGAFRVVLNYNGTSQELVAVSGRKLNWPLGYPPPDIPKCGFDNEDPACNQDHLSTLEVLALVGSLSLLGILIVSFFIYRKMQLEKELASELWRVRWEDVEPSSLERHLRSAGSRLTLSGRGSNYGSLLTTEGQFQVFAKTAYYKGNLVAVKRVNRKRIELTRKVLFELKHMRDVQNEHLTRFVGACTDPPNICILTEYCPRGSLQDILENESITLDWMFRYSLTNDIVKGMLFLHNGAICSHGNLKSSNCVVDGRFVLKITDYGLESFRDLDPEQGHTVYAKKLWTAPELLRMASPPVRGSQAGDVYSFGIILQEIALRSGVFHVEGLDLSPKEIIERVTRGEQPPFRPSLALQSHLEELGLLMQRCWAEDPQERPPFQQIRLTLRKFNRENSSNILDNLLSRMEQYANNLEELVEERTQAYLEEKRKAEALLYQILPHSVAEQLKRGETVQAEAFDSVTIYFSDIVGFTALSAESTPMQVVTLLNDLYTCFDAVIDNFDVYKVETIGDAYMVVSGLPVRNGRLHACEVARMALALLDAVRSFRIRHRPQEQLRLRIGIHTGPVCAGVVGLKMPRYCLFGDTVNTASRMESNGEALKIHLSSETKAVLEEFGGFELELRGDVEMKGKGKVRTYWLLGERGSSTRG
#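 Compound pre-incubated 30 min at room temperature on GloSensor-loaded HEK293 cells stably carrying hNpr1 and the pGS-40F cGMP biosensor. Stimulation uses hNppA at 0.1 nM final; luminescence is taken at baseline and 20 min post-agonist.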
# HEK293 tox = Cytotoxic Profiling in HEK 293 Cell Line of Diverse Libraries Using Quantitative High-Throughput Screening. HEK 293 viability, ATP luminescence (CellTiter-Glo), 48-72 h. Potency, µM (top dose mostly 115 µM), inactives show top-dose activity change, negative = cytotoxicity, most hits filed as inhibitors. 94,000 tested, 6.6% active; further: nearly all actives have a fitted effect of over 60% in size
#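 Viability of HEK 293 cells, plated at 250 cells/well, was judged by cellular ATP after compound treatment for 48 or 72 hr. Luminescence was imaged 10 min after CellTiter-Glo addition at room temperature.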
# FLuc inh = Firefly luciferase inhibition profiling of diverse chemical library using quantitative high-throughput screening | Luciferin 4-monooxygenase (Photinus pyralis), P08659 | purified P. pyralis luciferase, luminescence, biochemical | Potency, µM (highest dose often 115 µM), usual class: inhibitors | 76,000 tested, 2.5% active | AID 1347043, 2019; further: nearly all actives have a fitted effect of over 65% in size
#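 FLuc 10nM, D-luciferin 10uM, ATP 10uM, Mg acetate 10mM, Tris acetate pH 7.5, Tween/BSA; cpd qHTS; enzyme added last; CCD luminescence.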
# NIH3T3 tox = Cytotoxic Profiling in NIH 3T3 Cell Line of Diverse Libraries Using Quantitative High-Throughput Screening | NIH 3T3 viability, CellTiter-Glo ATP luminescence, 48-72 h | Potency, µM (top dose mostly 96.7 µM), for the others: at the highest dose activity change, negative = cytotoxicity, actives largely listed as inhibitors | AID 1345082, 2018 | 94,000 tested, 4.3% active; further: nearly all actives have a fitted effect of over 55% in size
#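 Cells were seeded at 400 per well, treated with pin-transferred compound, and kept 48 or 72 hr at 37 °C before CellTiter-Glo addition and luminescence imaging of cellular ATP.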
# GPT2 inhibitor = Primary qHTS assay for inhibitors of Glutamate pyruvate transaminase 2 (GPT2). Recombinant GPT2, coupled pyruvate oxidase/HRP Amplex Red fluorescence. AID 1671188, 2021. 100,000 tested, 0.25% active. Potency, µM (series often up to 57.7 µM), inactives show at the top dose activity change, negative = inhibition, hits mostly inhibitors. Alanine aminotransferase 2 (Homo sapiens), Q8TD30; further: nearly all actives have a fitted effect of over 60% in size
#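 Fluorescence read-out: pyruvate from GPT2 turnover coupled to pyruvate oxidase, HRP and Amplex Red (0.2mM ThPP, 0.2U/mL PO and HRP, 50uM Amplex final). Substrates 250uM a-KG, 2mM L-alanine; enzyme 10ng/uL; 30 min RT.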
# * marks the source's active call; other numbers are inactive results; i = inactive; ? = inconclusive; · = no result given; ! = not confirmed by another sample; [ ] = remark or other dose. A selection: hits, their analogues and other compounds. The true share with any hit is near 10%. Unless noted, the call rests on the fitted dose curve; in most records, active means well fitted curve in the direction sought with a large enough effect; inconclusive means small, poorly fitted or top-dose-only effect, or another doubt; inactive means no such curve, though single readings can be large; an effect the other way counts as inactive or inconclusive. On the % scale 0 is the no-effect control and ±100 the full control effect; potency means the concentration at half of the fitted maximal effect.
SMILES,NPR1 antag,HEK293 tox,FLuc inh,NIH3T3 tox,GPT2 inhibitor
CCc1ccc(Nc2nc(C)cc(=O)n2CC(=O)c2ccc(F)cc2)cc1,-3%,1%,i,i,5%
Cc1ccc(C)c(Cn2c(-c3ccc(Cl)cc3)nc(C)c(CCO)c2=O)c1,4%,?,i,?,i
O=C(NCc1ccccn1)C1c2ccccc2C(=O)N(C2CCCCC2)C12CCCCC2 (centres undefined),-1%,25µM*,i,?,-6%
COC(=O)[C@@H]1Cc2c([nH]c3ccccc23)[C@@H]2C[C@@H](NCCNC(C)=O)C[C@@H](c3ccc(F)c(F)c3)N12,5%,32µM*,i,32µM*,1%
COC(=O)c1cccc(NC(=S)N[C@H]2CO[C@H]3[C@@H]2OC[C@@H]3n2cc(CC3CCCCC3)nn2)c1,?,40µM*,i,?,0%
Nc1ccc2ncnc(N3CCCCC3)c2c1,-24%,?,i,?,2%
O=S(=O)(N[C@H]1[C@H](O)[C@H](O)C[C@@H]1c1ccc(C(F)(F)F)cc1)c1ccc(F)cc1,-30%[70.6 µM],71µM*,i,?,3%[88.5 µM]
CC(C)c1nccn1CCCNC(=O)c1ccc(N2CCCCCC2)nc1,-11%,79µM*,i,?,0%
CN(C)c1cc(N2CCCC(NC(=O)c3ccco3)C2)ncn1 (centres undefined),-4%,-7%,i,-17%,-21%
CCn1nccc1C(=O)N1CCCC(n2cc(-c3nc(-c4ccccc4)no3)nn2)C1 (centres undefined),13µM*,?,?,-29%,2%
Cn1ncc2c(C(=O)NCc3cccnc3)cc(-c3cccc(C(F)(F)F)c3)nc21,·,50µM*,·,?,i
C=CCOc1cc(C)c2c(c1C)[C@H](O)C([C@H](C)C(=O)N(C)Cc1ccccc1)CC2 (some centres undefined),-5%[70.6 µM],?,i,71µM*,-4%[88.5 µM]
CCOc1ccc(CN2CCC(CO)(Cc3ccccc3Cl)CC2)cc1,2%,79µM*,i,?,2%
Cc1ncccc1C(=O)N1CC(Oc2ccccc2-c2nc(-c3ccccc3)no2)C1,-4%,?,40µM*,?,i
COc1ccc(Cl)cc1-c1cc2c(cn1)CN(Cc1cccnc1)CCN2,-6%[70.6 µM],?,i,?,1%[88.5 µM]
CC1(NC(=O)C2CC2)CN(Cc2nc(-c3ccc(Oc4ccccc4)cc3)cs2)C1,8.9µM*,35µM*,?,?,-9%[88.5 µM]
CN1C(=O)[C@@H]2C[C@@H](CN2Cc2ccnc3ccccc23)Oc2ccccc21,-29%[70.6 µM],?,i,89µM*,i
CCc1ccc(N2CC(c3noc(-c4ccsc4)n3)CC2=O)cc1 (centres undefined),5%,?,i,?,4%
CN(Cc1cccc2cnccc12)C(=O)c1cn(Cc2ccccc2F)nn1,-27%,-28%,i,-14%,-15%
CCc1noc(-c2nnn3c2COC(c2ccc(Cl)cc2)C3)n1 (centres undefined),?,-27%,i,?,i
Cn1ncc2c(C(=O)NCC#N)cc(-c3ccc(F)cc3)nc21,·,?,·,35µM*,·
O=C1Nc2ccc(-c3cccc(C(F)(F)F)c3)cc2C(=O)N2CCN(C(=O)C3CCCC3)C[C@@H]12,-3%,40µM*,i,?,-14%
O=C(COc1ccc(Cl)cc1)N1CCN(c2cc(-c3cccs3)[nH]n2)CC1,-17%,?,i,22µM*,i
Cc1noc(C)c1-c1cc2cc(CN(C)C)oc2c(Nc2ccn(C)n2)n1,1%[70.6 µM],?,i,?,-1%[88.5 µM]
CC[C@H]1CN(C(=O)NC(C)C)CC[C@H]1CC(=O)N(C)CCC#N,3%[70.6 µM],-1%[172 µM],i,-2%[174 µM],-2%[88.5 µM]
SMILES,NPR1 antag,HEK293 tox,FLuc inh,NIH3T3 tox,GPT2 inhibitor
Fc1ccc(-c2[nH]ncc2CN(Cc2cccnc2)Cc2cccnc2)cc1,-7%,?,i,?,-44%
Cc1ccc(CN2CC[C@@H]3[C@H]2C(=O)NC[C@H](CCC(=O)NCc2ccco2)N3C)cc1,7%[70.6 µM],?,i,?,?
O=C1[C@@H]2C[C@@H](CN2C2COC2)Oc2ccccc2N1Cc1ccc(OC(F)(F)F)cc1,-16%[70.6 µM],100µM*,i,?,?
Cc1noc([C@@H]2CN(C(=O)c3ocnc3C)C[C@H]2COCC2CC2)n1,-3%,-13%,i,-3%,i
COc1ccc(-c2nc(CN3CC[C@H]4CC[C@@H](C3)N4)c(C)o2)c(OC)c1C,-1%,?,i,?,i[11.5 µM]
O=C([C@@H]1C[C@H](c2ccc(F)cc2)N(Cc2ccccc2Cl)C1)N1CCN(CCO)CC1,-16%,?,i,?,-24%
COc1ccc(F)cc1-c1cccc(C(=O)NCCN[S+](=O)([O-])CCC(F)(F)F)c1,·,79µM*,·,?,i
Cc1nn(-c2ccc(C(F)(F)F)cc2)c(C)c1[C@@H]1C=C[C@@H](NC(=O)CSCC(=O)O)C1,-2%,?,i,-14%,1%
COc1ccc(CCNC(=O)c2cc3n(n2)CC(c2ccc(Cl)cc2)OC3)cc1OC (centres undefined),?,45µM*,i,?,i
Cc1ccc(C(=O)Nc2ccc3c(N4CCOCC4)ncnc3c2)cc1,-17%,?,16µM*,?,-3%
CCOc1ccccc1CN1CCC2(CCN(C(=O)C(C)(C)C)CC2)Oc2ccccc21,5%,40µM*,i,32µM*,i
c1ccc(-c2cnc3n[nH]c(-c4ccccc4)c3n2)cc1,-12%[70.6 µM],100µM*,i,?,i
O=C1NC(=NC2CCCC2)C2(CCCN(Cc3ccsc3)C2)N1c1cccnc1 (centres undefined),·,3%,·,28µM*,i
COCCNC(=O)c1nc2c(o1)CCN(Cc1ccc(F)c(Cl)c1)CC2,?,?,i,?,0%[88.5 µM]
COc1ccccc1-c1cccc(CN2CCCC(C(=O)N3CCN(C(C)=O)CC3)C2)c1 (centres undefined),·,?,·,-32%,1%
O=[S+]([O-])(NC1CCN(Cc2cccc(-c3cccs3)c2)CC1)c1cccs1,·,?,·,?,i
CO[C@@]12[C@H](COC(N)=O)C3=C(C(=O)C(C)=C(N)C3=O)N1C[C@@H]1N[C@@H]12,·,·,·,·,14µM*!
N#Cc1ccc(C(=O)N[C@@H]2CN(Cc3ccccc3)C[C@H]2CO)cc1,2%,?,i,14µM*,3%

# From PubChem BioAssay
